# NOD2 RIPK2 PPI – NOD2-RIPK2 protein interaction inhibition; CHO BLA complementation NOD2-RIPK2, CCF4 ratio; inhibition, % at 4.98 µM; 0.38% of 360,000 active; AID 624267; in the data active = inhibition above about 21%;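 note: 0% = vehicle only and 100% = reference blocker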
# TLR9-MyD88 inh – blocks human TLR9 binding to MyD88. 0.21% of 340,000 active. inhibition, % at 4.98 µM. CHO BLA complementation TLR9-MyD88, CCF4 FRET ratio;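 active = inhibition above the mean over all tested compounds plus 3 SD, cut at about 21% in these data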;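 note: 0% = DMSO only wells and 100% = clavulanate BLA inhibitor control wells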
# ABHD5-PLIN5 inh – inhibitors of human ABHD5-perilipin-5 interaction; Q00G26+Q8WTS1; Split G. princeps luciferase complementation, luminescence, 4 h; 0.78% of 360,000 active; inhibition, % at 4 µM;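 active = inhibition above the mean inhibition across every tested compound plus 3 SD, cut at about 22% in these data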;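 note: 0% = DMSO only wells and the 100% control is not disclosed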
# TLR4 MyD88 comp – blocks binding of human TLR4 to MyD88; HeLa CL3-4 TLR4/MyD88 BLA complementation, FRET ratio; inhibition, % at 8.4 µM; 0.18% of 200,000 active; AID 861; in the data active = inhibition above about 25%;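 note: 0% = vehicle and 100% = reference inhibitor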
# TLR9-MyD88 conf – TLR9-MyD88 interaction inhibition, confirmation | CHO TLR9/MyD88 BLA complementation, CCF4 FRET ratio | shares compounds with TLR9-MyD88 inh | inhibition, % at 4.98 µM | 51% of 680 active;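 active = mean inhibition across three repeats above about 21% taken from the earlier screen, limit read from the data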;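 note: blue over green emission ratio reports constitutive TLR9 MyD88 association via BLA complementation; 0% = DMSO vehicle wells and 100% = clavulanate BLA inhibitor wells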
# BLA counter – non-selective beta-lactamase inhibitors in TLR9-MyD88 counter-screen; AID 540251; inhibition, % at 4.98 µM; 7% of 680 active; shares compounds with TLR9-MyD88 inh; CHO-BLA cells, CCF4 FRET ratio, BLA reporter;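 active = mean inhibition above a 50% cutoff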;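 note: counterscreen of TLR9-MyD88 hits on CMV-driven BLA in CHO-K1 cells; 0% = DMSO alone and 100% = clavulanate blocking BLA; higher means less blue over green ratio so more BLA blockade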
# TLR9 CHO tox – counter-screen for TLR9-MyD88 inhibitors: cytotoxicity in CHO cells; shares compounds with TLR9-MyD88 inh; 39% of 680 active; luminescence; AID 588336; inhibition, % at 4.98 µM; in the data active = inhibition above about 11%
# ABHD5 PLIN5 conf – confirmation of human ABHD5-PLIN5 interaction inhibitors | 67% of 2,200 active | AID 651612 | biochemical ABHD5-PLIN5 interaction, luminescence | inhibition, % at 4 µM | shares compounds with ABHD5-PLIN5 inh; in the data active = inhibition above about 23%;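 note: 0% = DMSO vehicle wells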
# HNF4 split-luc – active in HNF4 split-luciferase counter-screen for ABHD5-PLIN5 inhibitors. 77% of 2,200 active. HNF4 dimerization, luminescence, biochemical. inhibition, % at 4 µM. shares compounds with ABHD5-PLIN5 inh;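 active = mean inhibition across replicate wells exceeding the computed hit threshold, cut at about 13% in these data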;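 note: light from luciferase halves that rejoin when HNF4 fusion proteins dimerize; 0% = DMSO only wells and the 100% control is not given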
# * = called active by the depositor; . = no result given. Compounds with a hit are over-represented: about 1.2% of the library has one in this group of screens.
SMILES,NOD2 RIPK2 PPI,TLR9-MyD88 inh,ABHD5-PLIN5 inh,TLR4 MyD88 comp,TLR9-MyD88 conf,BLA counter,TLR9 CHO tox,others
O=C1CCCCCC1C1(O)C(=O)Nc2ccccc21 (stereo not drawn),-3,32*,-1,13,1,0,1,
O=C(NCc1ccccc1)c1onc(CS(=O)(=O)c2ccc(Cl)cc2)c1C(=O)NCc1ccccc1,-3,-4,-1,.,.,.,.,
CCOC(=O)C1CCN(CC(=O)c2c(C)n(C)c3ccc(OC)cc23)CC1,0,-2,-3,.,.,.,.,
CCOC(=O)c1c(-c2ccccc2)csc1NC(=O)CSc1nnc(C)s1,10,-1,-2,3,.,.,.,
CN(CCCS(=O)(=O)[O-])c1ccc(/C=C/c2ccc3ccccc3[n+]2C)cc1,-18,-16,-11,.,.,.,.,
CC(C)C(=O)N(c1ccc2oc(=O)sc2c1)S(=O)(=O)c1ccccc1,-4,3,8,1,.,.,.,
COc1ccc([C@H]2C[C@H](n3cc(-c4ccc(F)cc4)nn3)[C@@H](O)CN2C(=O)C2CCCCC2)cc1,4,1,4,.,.,.,.,
CCS(=O)(=O)N1CCC2(CC1)OCCN2S(=O)(=O)c1ccc(C)cc1,0,8,7,.,.,.,.,
Cc1ccc(C(=O)N2CCCC(Nc3ccc(F)cc3)C2)cc1C (stereo not drawn),-12,-7,1,.,.,.,.,
CCOC(=O)CNC(=O)CSc1nc(-c2ccc(OC)cc2)ns1,-1,22*,2,2,1,-2,5,
CC(C)CN(C(=O)C1=COCCO1)c1c(N)n(Cc2ccccc2)c(=O)[nH]c1=O,-9,2,4,.,.,.,.,
N#C/C(=C/c1ccco1)C(N)=S,-13,6,-5,.,.,.,.,
O=C1C(Cl)=C(NCCc2ccccc2)C(=O)c2ccccc21,1,21*,27*,.,50*,5,98*,ABHD5 PLIN5 conf=88*;HNF4 split-luc=104*
CCOC(=O)C1=C(C)N(C)C(=O)NC1c1cc2c(cc1[N+](=O)[O-])OCO2 (stereo not drawn),-1,0,-17,-4,.,.,.,
COc1ccc(CNC(=O)NC2CCCCC2)cc1,-4,-9,-5,-2,.,.,.,
CCN(Cc1cccc(F)c1)C(=O)c1ccc2ccccc2n1,-9,-2,-3,.,.,.,.,
CC(C)(C)C(=O)NC(=S)NNC(=O)c1sc2ccccc2c1Cl,-14,30*,-5,-11,9,25,47*,
CCOC(=O)COc1ccc(/C=C/[N+](=O)[O-])c(OCC(=O)OCC)c1,1,22*,28*,11,13,-2,28*,ABHD5 PLIN5 conf=62*;HNF4 split-luc=95*
CN1CCN(C(=S)NC(=O)c2ccc(C(C)(C)C)cc2)CC1,0,-14,-3,-2,.,.,.,
CCCCN(C(=O)CSc1nnc(-c2ccccc2)n1C)c1c(N)n(Cc2ccccc2)c(=O)[nH]c1=O,2,21*,10,0,-1,-1,1,
O=C1NC(=S)S/C1=C/c1ccc(N2CCOCC2)o1,-7,-2,44*,-1,.,.,.,ABHD5 PLIN5 conf=42*;HNF4 split-luc=106*
Cc1nc(N)nc(N)c1CCCc1ccc(Cl)c(Cl)c1,-1,-4,13,.,.,.,.,
COc1ccc(OC)c2c1C(=O)c1ccccc1C2=O,.,.,.,16,.,.,.,
CCOc1ccc(CCNC(=O)COC(=O)c2cc([N+](=O)[O-])ccc2N2CCOCC2)cc1OCC,-8,6,7,.,.,.,.,
Cn1c(CNC(=O)CCNC(=O)c2ccccc2)cc(=O)n(C)c1=O,3,26*,2,.,2,2,0,
SMILES,NOD2 RIPK2 PPI,TLR9-MyD88 inh,ABHD5-PLIN5 inh,TLR4 MyD88 comp,TLR9-MyD88 conf,BLA counter,TLR9 CHO tox,others
N=c1n(Cc2ccccc2)c2ccccc2n1CC(O)c1ccco1 (stereo not drawn),-6,-8,23*,3,.,.,.,ABHD5 PLIN5 conf=8;HNF4 split-luc=15*
CCN(C(=O)COC(=O)c1cccc(S(=O)(=O)NCc2ccccc2)c1)c1ccccc1,19,22*,9,.,5,9,3,
COc1ccccc1NS(=O)(=O)c1cccc(NC(=O)C2CC(=O)N(Cc3ccccc3)C2)c1 (stereo not drawn),-10,24*,6,0,-2,0,1,
O=[N+]([O-])c1ccc(C=CC=Cc2ccccc2)cc1,6,25*,-1,.,17,20,-3,
Cc1cn(C2CCCCO2)c(=O)[nH]c1=O (stereo not drawn),1,-3,-4,.,.,.,.,
COc1ccc2nc3n(c(=O)c2c1)-c1ccc(Cl)cc1C(=O)NC3Cc1ccc(O)cc1 (stereo not drawn),-12,4,-6,.,.,.,.,
CC1=CC2C(C(O)CC3(C)C2CC(C)C32OCOC23COCO3)C2(C)C/C(=C\O)C(=O)C=C12 (stereo not drawn),6,7,32*,.,.,.,.,ABHD5 PLIN5 conf=42*;HNF4 split-luc=9
CCOc1ccc(CN2CCC(C(=O)Nc3cccc(-c4ccn[nH]4)c3)CC2)cc1Cl,-4,-4,2,.,.,.,.,
O=C(NCCCN1CCCC1=O)C(=O)NCC1OCCCN1S(=O)(=O)c1ccccc1 (stereo not drawn),-4,6,-5,.,.,.,.,
COc1ccc(S(=O)(=O)N2CCC(NC(=O)C3CCCCC3)CC2)cc1,4,21*,-2,.,-35,1,-3,
Cc1ccc(S(=O)(=O)C=CS(=O)(=O)c2ccc(C)cc2)cc1,7,29*,37*,.,37*,24,97*,ABHD5 PLIN5 conf=68*;HNF4 split-luc=108*
C/C(Cl)=C\Cn1c(O)c(N=O)c2ccccc21,19,21*,-15,8,9,11,2,
O=Nc1c(O)n(Cc2ccc(Cl)cc2Cl)c2ccccc12,16,33*,-2,0,23*,20,2,
CCCCN(C=O)c1c(CC)nc2ccc(C(=O)NCc3cccs3)cn12,-4,.,1,.,.,.,.,
COc1ccc(/C=C/c2nc3ccccc3c(=O)o2)cc1,7,3,-3,.,.,.,.,
CN(C(=O)Cc1c(C(=O)O)n(C)c2ccccc12)c1ccc(F)cc1,-8,6,-5,-2,.,.,.,
COc1ccccc1C(=O)NNC(=O)c1ccccc1[N+](=O)[O-],-6,9,0,-4,.,.,.,
CN(C)CC1CC/C(=C\c2ccc(O)cc2)C1=O (stereo not drawn),65*,28*,92*,.,24*,2,97*,ABHD5 PLIN5 conf=93*;HNF4 split-luc=107*
